KB-3-1 tox – qHTS assay for MDR1-selective chemotherapeutics: Primary screen using the parental adenocarcinoma cell KB-3-1. Potency, µM (doses to about 46.1 µM), hits mostly cytotoxic. 1.4% of 400,000 active. KB-3-1 viability, CellTiter-Glo ATP luminescence, 72 h. AID 1347075, 2019; also: nearly all actives have a fitted effect of over 60% in size
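Cytotoxicity measured as CellTiter-Glo luminescence after 72 h at 37 C. Compound titrations were pinned onto drug-naive KB-3-1 parental adenocarcinoma cells grown in DMEM with 10% FBS, and normalized data fitted to concentration-response curves.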
PINK1 modulator – A Quantitative High throughput Screen to Identify Chemical Modulators of PINK1 Expression; PINK1 immunofluorescence, high-content cytometry, 24 h; Potency, µM (doses to about 76.6 µM), most hits filed as activators; 0.2% of 410,000 active; AID 624263, 2012; active = well fitted activation curve with a large enough effect; inconclusive = small, poorly fitted or top-dose-only effect; cell line not stated here; also: nearly all actives have a fitted effect of over 65% in size
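A stable cell line was treated with compounds at 5 concentrations for 24 hours, with CCCP as control. PINK1 levels and mitochondrial localization were measured by immunofluorescence with mitochondrial, cell and nuclear markers after fixation, read by laser-scanning cytometry.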
KB-V1 cytotox – qHTS assay for MDR1-selective chemotherapeutics: Primary screen using the drug-selected MDR subline cells KB-V1; 3.4% of 400,000 active; KB-V1 MDR cells viability, CellTiter-Glo, 72 h; Potency, µM (highest dose often 46.1 µM), usual class: cytotoxic; also: nearly all actives have a fitted effect of over 60% in size
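KB-V1, DMEM (no phenol red) + 10% FBS; cpd pin-transferred, titration series; 72 h, 37 degrees C; CellTiter-Glo, luminescence. Data normalized, curve-fit.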
MCF10A rereplic – A quantitative high throughput screen for small molecules that induce DNA re-replication in MCF 10a normal breast cells. AID 624296, 2012. MCF 10A DNA re-replication, Hoechst nuclear intensity, 48 h. 2.9% of 350,000 active. Potency, µM (series often up to 46.1 µM), usual class: activators; also: nearly all actives have a fitted effect of over 50% in size
SW480 rereplic – A quantitative high throughput screen for small molecules that induce DNA re-replication in SW480 colon adenocarcinoma cells; 1.8% of 340,000 active; AID 624297, 2012; Potency, µM (doses to about 46.1 µM), hits mostly activators; SW480 DNA re-replication, Hoechst DNA content imaging, 48 h; also: nearly all actives have a fitted effect of over 55% in size
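Image-based DNA-content assay: after two days of treatment, nuclei were labelled with the DNA dye Hoechst and imaged, and hits were compounds raising the count of nuclei showing high fluorescence intensity.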
Each line names hits and unclear results; the compound was inactive in the other large screens; ! = a repeat was not active. Sampled rows, rich in hits. Any-hit rate of the full collection: about 6.7%. Unless noted, calls follow the shape of the dose curve; as a rule, active = well fitted curve in the direction sought with a large enough effect; inconclusive = small, poorly fitted or top-dose-only effect, or another doubt; inactive = no such curve, though single readings can be large; an effect the other way counts as inactive or inconclusive.

Cc1sc2nc3n(c(=O)c2c1C)CCCCC3	none
NS(=O)(=O)c1ccc(-c2ccc(/C=N/NC(=O)c3ccc([N+](=O)[O-])cc3)o2)cc1	PINK1 modulator 39.8µM
O=C(NCCc1nc2ccccc2[nH]1)c1ccc(F)cc1	KB-3-1 tox inconclusive, KB-V1 cytotox 11.6µM
NC(=O)c1ccc(Cn2c(C(=O)c3cc(Cl)c(N)c(Cl)c3)c3ccccc3[n+]2[O-])cc1	KB-3-1 tox inconclusive, MCF10A rereplic 12µM, SW480 rereplic inconclusive
CCOC1=C2[C@@H](CN(S(=O)(=O)c3ccccc3C)[C@H]2c2ccc(Cl)cc2)[C@H]2C(=O)NC(=O)[C@H]2C1	none (no result: MCF10A rereplic, SW480 rereplic)
Cc1ccccc1C(=O)NCCN1CCOCC1	KB-V1 cytotox inconclusive, MCF10A rereplic 0.581µM
COc1ccc(N2C(=O)c3ccc(C(=O)OC(C)C)cc3C2=O)cc1	KB-3-1 tox 18µM, MCF10A rereplic inconclusive, SW480 rereplic inconclusive
COc1ccc(C2Nc3ccccc3C(=O)N2Cc2ccco2)cc1COc1ccc([N+](=O)[O-])cc1 (configuration not stated)	none
COc1cc(C(=O)NCC(c2cccs2)N(C)C)cc(Cl)c1OC(C)C (configuration not stated)	KB-V1 cytotox 7.3µM, MCF10A rereplic inconclusive, SW480 rereplic inconclusive
CC(=O)c1cccc(NC(=O)c2sc3nc4n(c(=O)c3c2C)CCCC4)c1	SW480 rereplic 9.2µM
CCOc1ccc(NC(=O)c2cc(SC)ccc2Cl)cc1	KB-3-1 tox inconclusive, KB-V1 cytotox inconclusive, MCF10A rereplic inconclusive, SW480 rereplic inconclusive
CN1CCCN(C(=O)CNC(=O)c2ccc(Cl)cc2Cl)CC1	none
CCC(C)NCCCOc1c(C)cc(C)cc1Br (configuration not stated)	MCF10A rereplic inconclusive, SW480 rereplic 16.4µM
Cc1cc(NC(=O)c2ccccc2F)n(-c2nc3ccccc3[nH]2)n1	KB-3-1 tox inconclusive, KB-V1 cytotox 14.6µM, MCF10A rereplic inconclusive
CC(=O)Nc1ccc(S(=O)(=O)NCCSCc2ccc(Cl)cc2Cl)cc1	KB-3-1 tox inconclusive, KB-V1 cytotox inconclusive, MCF10A rereplic 12.6µM
COc1ccc(NC(=O)c2cn(CC(C)C)c(=O)c3cc(OC)c(OC)cc23)cc1Cl	none (no result: MCF10A rereplic, SW480 rereplic)
COc1ccc(NC(=O)CN(C)C(=O)C(NC(=O)c2ccco2)C(C)C)cc1 (configuration not stated)	none
COc1ccc(C2N=C(N)Nc3nc4ccccc4n32)cc1 (configuration not stated)	none (no result: KB-3-1 tox, KB-V1 cytotox, MCF10A rereplic, SW480 rereplic)
O=C(CSc1nnc2scc(-c3ccc(Cl)cc3)n12)NCc1ccco1	KB-V1 cytotox 23.1µM, MCF10A rereplic inconclusive
CC(C)(CN1CCCN(CC(C)(C)C(=O)O)C1=O)C(=O)O	none (no result: MCF10A rereplic, SW480 rereplic)
O=C(Nc1cccc(C(=O)N2CCCC2)c1)C1CC1	MCF10A rereplic inconclusive
CCN(C(=O)Cn1c(=O)n(CC2CCC(C(=O)NC)CC2)c(=O)c2sccc21)c1ccccc1 (configuration not stated)	none (no result: MCF10A rereplic, SW480 rereplic)
CCOc1ccccc1NC(=O)C1=C(C)NC(=S)NC1c1cccs1 (configuration not stated)	KB-V1 cytotox 13µM
CS/C(=N\S(=O)(=O)c1cccs1)NC(=O)CSc1nc2ccccc2s1	MCF10A rereplic 12µM!
COc1cc(OC)c(OC)cc1CN1CCCC(n2cc(C(=O)N3CCCCC3)nn2)C1 (configuration not stated)	none (no result: KB-3-1 tox, KB-V1 cytotox, MCF10A rereplic, SW480 rereplic)
NC1=NC(c2ccc(F)cc2)n2c(nc3ccccc32)N1 (configuration not stated)	MCF10A rereplic 25.9µM, SW480 rereplic inconclusive
Cc1cc(C)c2nc(N(CCCN(C)C)C(=O)c3ccc4c(c3)CCCC4)sc2c1	KB-3-1 tox inconclusive, KB-V1 cytotox inconclusive, MCF10A rereplic inconclusive, SW480 rereplic inconclusive
COc1cc(NC(=O)c2ccc(C(=O)Nc3cc(OC)c(Cl)cc3OC)cc2)c(OC)cc1Cl	KB-V1 cytotox inconclusive (no result: MCF10A rereplic, SW480 rereplic)
CC(=O)Nc1cccc(-c2nnc(SCC(=O)c3cc([N+](=O)[O-])ccc3Br)o2)c1	none (no result: KB-3-1 tox, KB-V1 cytotox, MCF10A rereplic, SW480 rereplic)
COc1ccc2c(c1)C(CC(C)=O)N(c1ccc(-c3cnc(OC)nc3)cc1)C(c1ccsc1)=C2 (configuration not stated)	none (no result: MCF10A rereplic, SW480 rereplic)
O=C(NC1CCCCCC1)c1ccc(S(=O)(=O)NCc2ccco2)cc1	KB-V1 cytotox 20.6µM
FC(F)(F)c1ccccc1-c1cc(N2CCNCC2)ncn1	none (no result: KB-3-1 tox, KB-V1 cytotox, MCF10A rereplic, SW480 rereplic)
Cc1nn(Cc2ccc(Cl)cc2)c(C)c1NC(=O)CSc1nc2c(c(C(F)(F)F)n1)CCc1ccccc1-2	KB-V1 cytotox 8.2µM, MCF10A rereplic inconclusive, SW480 rereplic inconclusive
O=C(Nc1ccc(Br)cn1)c1ccc2nccnc2c1	KB-3-1 tox inconclusive, KB-V1 cytotox 16µM, MCF10A rereplic inconclusive, SW480 rereplic inconclusive
CN1CCN(S(=O)(=O)c2ccc(-c3ccc(Cl)cc3)cc2)CC1	KB-V1 cytotox 13µM, MCF10A rereplic inconclusive
COc1cc2nc(NC3CCN(Cc4ccccc4)CC3)nc(N3CCCN(C)CC3)c2cc1OC	none (no result: KB-3-1 tox, KB-V1 cytotox, MCF10A rereplic, SW480 rereplic)
Cc1cccc(NC(=O)c2ccccc2SCc2ccc(F)cc2)n1	KB-V1 cytotox 21µM
Cc1cc(C)cc(OCC(=O)N(C)CC(=O)Nc2ccc(Cl)c(C(F)(F)F)c2)c1	KB-3-1 tox inconclusive, MCF10A rereplic 6.5µM
COc1cc(-c2noc(C)c2/C=C/c2cccc([N+](=O)[O-])c2)cc(OC)c1OC	KB-3-1 tox 2.91µM, KB-V1 cytotox 5.8µM, MCF10A rereplic inconclusive, SW480 rereplic inconclusive
CCSc1ccc(-c2nn(-c3ccccc3)cc2/C=C(/C#N)C(=O)NCCCOC)cc1	MCF10A rereplic 15µM, SW480 rereplic inconclusive
COc1ccc(/C=N\NC(=O)c2ccccc2OC)cc1COc1c(F)c(F)c(F)c(F)c1F	KB-V1 cytotox inconclusive
OC(c1ccccc1)(c1nc(-c2cccc(C(F)(F)F)c2)cs1)C(F)(F)F (configuration not stated)	KB-V1 cytotox inconclusive (no result: MCF10A rereplic, SW480 rereplic)
OC(COC(c1ccccc1)c1ccccc1)CN1CCc2ccccc2C1 (configuration not stated)	KB-V1 cytotox inconclusive, MCF10A rereplic inconclusive

Compound activity: PubChem, National Center for Advancing Translational Sciences (NCATS)
